AmpC inh detg – qHTS Inhibitors of AmpC Beta-Lactamase (assay with detergent); P00811; AmpC hydrolysis of nitrocefin, absorbance 480 nm, 0.01% Triton; Potency, µM (top dose mostly 114 µM), inactives show top-dose activity change, negative = inhibition, hits mostly inhibitors; 370,000 compounds, 0.041% hits; AID 485294, 2010;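 also: 0% = no-compound wells and -100% = no-enzyme wells; nearly all actives have a fitted effect of over 25% in size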
Target sequence (P00811 whole entry, looked up): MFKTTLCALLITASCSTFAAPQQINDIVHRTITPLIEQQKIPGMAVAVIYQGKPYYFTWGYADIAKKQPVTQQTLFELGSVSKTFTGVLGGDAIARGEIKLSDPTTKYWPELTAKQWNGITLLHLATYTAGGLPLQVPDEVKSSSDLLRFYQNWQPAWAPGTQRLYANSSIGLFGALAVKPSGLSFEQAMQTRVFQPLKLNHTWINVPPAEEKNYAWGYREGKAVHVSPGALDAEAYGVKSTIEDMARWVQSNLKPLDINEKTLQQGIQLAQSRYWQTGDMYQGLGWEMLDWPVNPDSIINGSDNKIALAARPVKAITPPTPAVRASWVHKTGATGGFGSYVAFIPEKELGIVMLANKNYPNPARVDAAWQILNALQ
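AmpC (5.3 nM in the dispensed reagent) in 20 mM phosphate pH 7.0 with 0.01% (detergent screen) or 0.0001% Triton X-100 was preincubated with compounds for 15 min at room temperature. Nitrocefin was then added from an 800 uM solution, and hydrolysis was followed at 480 nm.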
Sm TGR block – qHTS Assay for the Inhibitors of Schistosoma Mansoni Peroxiredoxins | purified TGR, DTNB reduction, TNB absorbance 405 nm | Potency, µM (top dose mostly 114 µM), inactives show top-dose activity change, negative = inhibition, most hits filed as inhibitors | 360,000 compounds, 3% hits | Schistosoma mansoni thioredoxin glutathione reductase (TGR), Q962Y6; also: nearly all actives have a fitted effect of over 60% in size
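TGR 20 nM + NADPH 100 uM (dispensed conc.), cpd preinc 15 min RT; start with NADPH (500 uM addition) then DTNB (15 mM addition). Kinetic TNB absorbance, 405 nm filter. Four-parameter Hill fit across titration.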
AmpC no deterg – qHTS Inhibitors of AmpC Beta-Lactamase (assay without detergent); AmpC nitrocefin hydrolysis, absorbance 480 nm, 0.0001% Triton; 330,000 compounds, 0.52% hits; AID 485341, 2010; Potency, µM (top dose mostly 57.1 µM), for inactives: at the top dose activity change, negative = inhibition, usual class: inhibitors; P00811;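 also: plate controls were no compound for no effect and no enzyme for full effect; nearly all actives have a fitted effect of over 20% in size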
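20 mM phosphate pH 7.0 + 0.01% (detergent screen) or 0.0001% Triton X-100; 5.3 nM AmpC reagent; cpd preinc 15 min RT; nitrocefin (800 uM stock) to start; A480 q20 s × 4 min; Activity was normalised to no-enzyme and no-compound control wells.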
AMA1 RON2 block – qHTS for Inhibitors of AMA1-RON; Towards Development of Antimalarial Drug Lead: Primary Screen | 360,000 compounds, 0.2% hits | AlphaScreen AMA1-biotinylated RON2 peptide binding | Potency, µM (highest dose often 58.2 µM), without a hit: at the top dose activity change, negative = inhibition, usual class: inhibitors | Plasmodium falciparum AMA1 (3D7) - RON2 peptide interaction;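 also: 0% = vehicle wells and -100% = peptide control; nearly all actives have a fitted effect of over 45% in size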
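AMA1 (3D7) with his tag at 25 nM final met compounds first, then biotinylated RON2 peptide at 25 nM; detection used donor plus acceptor beads, 10 µg/mL apiece, read by AlphaScreen after 30 min at room temperature.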
FMDV inh – High Throughput Screening for Foot and Mouth Disease Virus Antivirals. FMDV antiviral cell-based qHTS. Potency, µM (highest dose often 57.9 µM), inactives show at the highest dose activity change, negative = inhibition, hits mostly inhibitors. 410,000 compounds, 1.2% hits. AID 1159524, 2015; calls by dose curve; tested in HEK293T cells; also: read-out not given here; nearly all actives have a fitted effect of over 45% in size
* marks the source's active call; other numbers are inactive results; ? = inconclusive; . = not tested or not shown; [ ] = another dose, or the depositor's remark. Rows were chosen to be rich in hits. Some 4.1% of all compounds tested hit in one or more screens of this group. Unless noted, calls follow the shape of the dose curve; as a rule, active = well fitted curve in the direction sought with a large enough effect; inconclusive = small, poorly fitted or top-dose-only effect, or another doubt; inactive = no such curve, though single readings can be large; an effect the other way counts as inactive or inconclusive. Unless noted, % is scaled to controls: 0 for no effect and ±100 for the full control effect; potency is read from the fitted curve at half-maximal effect.

SMILES | AmpC inh detg | Sm TGR block | AmpC no deterg | AMA1 RON2 block | FMDV inh
CCOC(=O)c1ccccc1NC(=O)CSc1cn(CC(=O)N2CCCCC2)c2ccccc12 | 16.0% | 0.2% | . | . | -12.4%
CN(C)c1ccc(NC(=O)Nc2ccc3c(c2)c(=O)n(C)n3-c2ccccc2)cc1 | . | . | . | 20µM* | -8.1%
Cc1cn2c(=O)cc(COc3cccc(NC(=O)c4ccc(C(C)(C)C)cc4)c3)nc2s1 | 13.8% | -4.3% | . | . | -3.9%
O=C(NCc1ccc2c(c1)OCO2)c1ccccc1Cl | . | . | . | -1.6% | 13.7%
COc1ccc(-n2c(C)cc(C(=O)COC(=O)Cc3n[nH]c(=O)c4ccccc34)c2C)cc1 | -2.8% | -8.4% | -50.7% | -10.2% | 28.2µM*
CCOc1ccc(CCNC(=O)c2ccc3c(c2)nc2n3CCOC2)cc1OCC | 16.5% | 9.7% | . | . | 0.0%
C=CCNc1sc(C(=O)c2ccc(C)cc2)c(N)c1C#N | -9.7% | -28.6% | -31.6% | -3.5% | -18.0%
O=C(c1ccco1)[C@@H]1[C@@H]2C(=O)N(c3ccc(F)cc3)C(=O)[C@@H]2[C@H]2C=Cc3ccccc3N21 | -5.8% | -32.7% | 1.6% | -5.2% | 8.2%
Cc1ccc(S(=O)(=O)N(C)c2ccc(OCC(=O)Nc3nc(-c4ccccc4)cs3)cc2)cc1 | -8.5% | -8.2% | 2µM* | 8.7% | -29.5%
CCNC(=O)CN1C(=O)NC(Cc2ccccc2)(Cc2ccccc2)C1=O | -9.8% | -4.2% | -15.4% | 2.3% | -5.8%
CCOC(=O)C(CC)(CC)C(=O)/C=C/c1cccc(Br)c1 | . | . | . | -8.9% | 22.4µM*
CS(=O)(=O)c1ccc(C(=O)OCC(=O)NC(=O)C2CCCCC2)cc1[N+](=O)[O-] | ? | 7.08µM* | -6.6% | -20.8% | 22.4µM*
COc1ccc(N(Cc2cc(=O)[nH]c3ccccc23)C(=O)CCl)cc1 | -14.8% | 7.94µM* | -3.8% | -0.8% | 20µM*
O=c1[nH]c(Nc2ccccc2Cl)cc2ccccc12 | . | . | . | 13.0% | 26.3%
Cc1c(NC(=O)OCCNC(=O)Nc2ccccc2)sc(=S)n1C | 6.2% | -25.9% | -14.8% | -3.9% | -6.7%
COc1ccc(/C=C/C(=O)Nc2cccc(S(=O)(=O)NC3=NCCCCC3)c2)cc1OC | ? | -11.0% | 0.3% | 13.3% | 39.8µM*
Cc1sc2ncnc(Sc3nnnn3-c3ccc(Cl)cc3)c2c1C | -14.5% | ? | -32.1% | -1.7% | ?
C#CCNC(=O)C1=C[C@@H](c2ccc(C(F)(F)F)cc2)C[C@@H](OCc2ccc(CO)cc2)O1 | . | . | . | 5.7% | -14.5%
CNC(=O)c1c(C)[nH]c(=S)c(C#N)c1-c1ccco1 | 2.2% | 31.6µM* | 48.6% | 15.5% | -4.3%
O=Cc1ccc(O)cc1O | -12.6% | -20.4% | -28.5% | 22.0% | -17.9%
N#CC(C#N)=C1c2cc(S(=O)(=O)NCCO)ccc2-c2ccc(S(=O)(=O)NCCO)cc21 | -7.8% | 4.47µM* | -24.3% | -5.7% | -16.7%
COc1ccccc1C(=O)COC(=O)Cc1n[nH]c(=O)c2ccccc12 | -14.1% | 8.0% | -3.0% | 8.8% | -8.7%
CCCSCCCNC(=O)CC1Oc2ccccc2NC1=O (stereo not drawn) | ? | -24.4% | -14.1% | -6.2% | -1.2%
Cc1c(C(=O)NCCSCc2c(Cl)cccc2Cl)cccc1[N+](=O)[O-] | 0.4% | 34.3% | -23.9% | -6.9% | -2.9%
O=C(Cn1nnc(-c2ccccc2)n1)c1ccccc1 | ? | -2.3% | -24.6% | 5.2% | .
SMILES | AmpC inh detg | Sm TGR block | AmpC no deterg | AMA1 RON2 block | FMDV inh
C=C1C(=O)O[C@H]2C[C@H]1[C@@H](OC(C)=O)C/C(C)=C/CC/C(C)=C\CC[C@]2(C)O | . | . | . | -4.8% | 7.08µM*
O=C(Nc1nnc2n1CCS2)c1ccccc1C(F)(F)F | 3.2% | 2.7% | . | . | 0.0%
COc1ccc(-c2nn(C)c3sc(C(=O)N4CCN(c5cc(Cl)ccc5C)CC4)cc23)cc1OC | -1.1% | -0.8% | . | . | 1.1%
Cc1ccc(NC(=O)NNC(=O)c2cc3ccccc3cc2O)cc1 | -1.5% | 1.3% | 10µM* | 67.5% | -3.5%
COc1ccc(-n2c(CNC(=O)c3c(-c4ccccc4)noc3C)nnc2SC)cc1 | . | . | . | . | -14.1%
O=C(Nc1ccc(Oc2ccccc2)cc1)C1CCN(c2c3c(nc4ncnn24)CCC3)CC1 | -4.2% | -5.0% | -9.6% | 75.0% | 8.91µM*
CCN(CC(=O)Nc1ccc(NC(C)=O)cc1)C(=O)/C=C/c1cn(-c2ccccc2)nc1-c1cccs1 | ? | 2.5% | 25.1µM* | -3.5% | -0.9%
C#CCOc1ccc(C2C3=C(CCCC3=O)N(CC(=O)O)C3=C2C(=O)CCC3)cc1Br | -9.0% | 39.8µM* | -4.2% | -12.4% | -4.7%
COCCCN(C(=O)c1ccco1)c1nc(-c2cc(OC)ccc2OC)cs1 | -9.4% | 89.1µM* | -8.7% | -15.2% | ?
O=C(NCCc1ccccc1)c1cnn(-c2ccc(F)cc2)c1-n1cccc1 | -2.1% | 1.4% | . | . | -23.2%
O=C(CCl)N(c1ccccc1)C1CCS(=O)(=O)C1 (stereo not drawn) | ? | 22.4µM* | -22.5% | 7.0% | ?
CC(=O)N1c2ccc(S(=O)(=O)NCC3CCC(C(=O)Nc4cc(C)cc(C)c4)CC3)cc2CC1C (stereo not drawn) | -3.5% | 0.1% | . | . | ?
NS(=O)(=O)c1ccc2c(c1)C(=NO)c1cc(S(N)(=O)=O)ccc1-2 | -12.6% | 2.9% | -16.9% | -1.1% | 8.0%
CCc1cccc(NC(=O)Cn2c(=O)n(-c3ccccc3C)c(=O)c3c2c2cc(C)ccc2n3C)c1 | -0.6% | -1.3% | . | . | -16.7%
Cc1[nH]c2ccccc2c1C(O)CN1CCN(c2cccc(C(F)(F)F)c2)CC1 (stereo not drawn) | -10.8% | 31.6µM* | 22.7% | -28.4% | ?
COc1ccc(N2C(=O)C(Cl)=C(Nc3ccc(OC)cc3OC)C2=O)cc1 | -1.2% | 28.2µM* | -2.7% | -5.5% | 30.4%
Cc1csc(NC(=O)CCS(=O)(=O)c2ccc(Br)cc2)n1 | -1.8% | 3.55µM* | -33.8% | -2.8% | -16.6%
Cc1ccc(C(=O)NC(=S)NCc2cccnc2)c(C)c1 | 3.0% | 44.7µM* | -27.4% | -3.3% | 1.3%
CCCc1ccc(OC(C)C(=O)Nc2sc3c(c2C(=O)OC)CCCCC3)cc1 (stereo not drawn) | 0.1% | 16.1% | . | . | -14.6%
COc1ccc(C(=O)Nc2sc3c(c2C#N)CCN(C(C)=O)C3)cc1 | 2.5% | 13.2% | -4.3% | 24.8% | 8.7%
O=C(c1cccc(F)c1)N1CCC[C@@]2(CCN(Cc3nccs3)C2)C1 | . | . | . | . | -14.6%
COc1cc2c(cc1OC)-c1cc3ccc(OC)c(OC)c3c[n+]1CC2 | ? | -10.2% | 16.4% | -8.6% | -27.1%
CCCCc1c(-c2ccccc2OC)ncn1CCc1ccccc1Cl | . | . | . | -10.7% | 35.5µM*

Assay outcomes from PubChem.
